Source: PubChem BioAssay (Tox21)
Values joined by “and” are separate entries in the source; they are usually repeats but may differ in a detail not shown here. Equal values may be shown once. Some structures have more than one record in an assay (separate samples or runs), and their calls can disagree. Active and inactive are the calls of the source. Where a call stands in place of a potency, no number is given. Unless noted, the call rests on the fitted dose curve; in most records, active means well fitted curve in the direction sought with a large enough effect in the repeat runs; inconclusive means weak or mixed curves; inactive means no such curve, though single readings can be large; an effect the other way counts as inactive or inconclusive.

Experiments:
[1] = qHTS assay to identify small molecule antagonists of the thyroid receptor (TR) signaling pathway - cell viability counter screen (AID 743064); further: nearly all actives have a fitted effect of over 50% in size; further: potency means the concentration at half of the fitted maximal effect
In short: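 In rat pituitary GH3.TRE-Luc reporter cells co-exposed to compound and 1 nM T3 for 23.5 h, cytotoxicity was assessed with CellTiter-Fluor in the same wells, read by fluorescence.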

[2] = qHTS assay to identify small molecule antagonists of the thyroid receptor (TR) signaling pathway (AID 743065); further: nearly all actives have a fitted effect of over 55% in size; further: potency means the concentration at half of the fitted maximal effect
In short: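 Antagonism measured as loss of luciferase signal in GH3 cells stably carrying a TRE-luciferase reporter, co-treated with compound and T3 (1 nM final) for 23.5 h at 37 C. Viability was read in the same well by CellTiter-Fluor.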

[3] = test system: thyroid hormone receptor (rat, GH3 cells); assay: qHTS assay to identify small molecule agonists of the thyroid receptor (TR) signaling pathway (AID 743066; calls by dose curve)
[4] = qHTS assay to identify small molecule antagonists of the estrogen receptor alpha (ER-alpha) signaling pathway using the BG1 cell line (AID 743080; calls by dose curve;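 further: BG1 cells stimulated with 17beta-estradiol alongside compound; nearly all actives have a fitted effect of over 25% in size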; further: potency means the concentration at half of the fitted maximal effect)
In short: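 Luciferase inhibition measured with ONE-Glo after 30 min at RT in BG1Luc4E2 cells given test compounds and 17beta-estradiol for 21.5 h at 37 C; CellTiter-Fluor viability read in the same wells beforehand.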

[5] = qHTS assay to identify small molecule antagonists of the estrogen receptor alpha (ER-alpha) signaling pathway using the BG1 cell line - cell viability counter screen (AID 743081);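 further: compound given together with 17beta-estradiol as the ER stimulus; nearly all actives have a fitted effect of over 45% in size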; further: potency means the concentration at half of the fitted maximal effect
[6] = molecular target: Aromatase (Homo sapiens) (UniProt P11511); assay: qHTS assay to identify aromatase inhibitors (AID 743083); further: nearly all actives have a fitted effect of over 55% in size; further: potency means the concentration at half of the fitted maximal effect
Sequence of Aromatase (Homo sapiens) (P11511 whole entry, looked up): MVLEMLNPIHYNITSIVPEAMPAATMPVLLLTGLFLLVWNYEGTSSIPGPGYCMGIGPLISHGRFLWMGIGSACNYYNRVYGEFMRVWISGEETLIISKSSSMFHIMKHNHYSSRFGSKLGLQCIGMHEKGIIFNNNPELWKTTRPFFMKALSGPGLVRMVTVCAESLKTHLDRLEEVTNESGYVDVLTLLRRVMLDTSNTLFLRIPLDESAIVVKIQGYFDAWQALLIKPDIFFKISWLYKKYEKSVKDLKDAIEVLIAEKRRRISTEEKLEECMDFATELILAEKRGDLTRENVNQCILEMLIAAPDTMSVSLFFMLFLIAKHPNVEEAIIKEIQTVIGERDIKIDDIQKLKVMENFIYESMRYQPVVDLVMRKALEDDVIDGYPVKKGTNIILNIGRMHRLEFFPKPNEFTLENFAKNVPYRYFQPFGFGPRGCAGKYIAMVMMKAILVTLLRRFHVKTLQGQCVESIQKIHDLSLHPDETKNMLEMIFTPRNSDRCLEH

[7] = molecular target: Estrogen receptor (Homo sapiens) (UniProt P03372); assay: qHTS assay to identify small molecule agonists of the estrogen receptor alpha (ER-alpha) signaling pathway (AID 743075; calls by dose curve;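 further: HEK293 GripTite cells with ER-alpha and UAS-driven beta-lactamase reporter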)
Sequence of Estrogen receptor (Homo sapiens) (P03372 whole entry, looked up): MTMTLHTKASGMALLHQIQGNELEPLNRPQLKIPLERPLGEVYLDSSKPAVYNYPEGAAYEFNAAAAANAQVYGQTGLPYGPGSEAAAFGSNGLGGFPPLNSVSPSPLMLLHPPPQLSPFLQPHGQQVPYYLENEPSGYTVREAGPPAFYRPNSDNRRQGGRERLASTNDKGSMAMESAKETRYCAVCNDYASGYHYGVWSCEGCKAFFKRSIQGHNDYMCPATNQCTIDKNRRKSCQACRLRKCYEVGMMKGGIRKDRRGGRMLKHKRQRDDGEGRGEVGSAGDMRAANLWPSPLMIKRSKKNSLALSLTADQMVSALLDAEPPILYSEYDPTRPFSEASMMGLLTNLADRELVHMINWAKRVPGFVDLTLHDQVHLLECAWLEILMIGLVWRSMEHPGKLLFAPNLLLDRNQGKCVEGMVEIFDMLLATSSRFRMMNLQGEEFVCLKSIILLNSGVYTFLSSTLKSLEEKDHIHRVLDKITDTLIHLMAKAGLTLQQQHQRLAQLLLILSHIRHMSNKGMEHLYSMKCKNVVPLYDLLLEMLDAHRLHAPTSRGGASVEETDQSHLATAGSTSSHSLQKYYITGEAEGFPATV

[8] = molecular target: Estrogen receptor (Homo sapiens) (UniProt P03372); assay: qHTS assay to identify small molecule agonists of the estrogen receptor alpha (ER-alpha) signaling pathway using the BG1 cell line (AID 743079); conditions: BG1Luc4E2 cells, ERE-luciferase agonist, 22 h; activation: at 70.3 µM (top of the series); further: nearly all actives have a fitted effect of over 20% in size; further: potency means the concentration at half of the fitted maximal effect
[9] = qHTS assay to identify small molecule antagonists of the estrogen receptor alpha (ER-alpha) signaling pathway - cell viability counter screen (AID 743074; calls by dose curve;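 further: HEK293 cells carrying ER-alpha-UAS-bla reporter stimulated with 17beta-estradiol; nearly all actives have a fitted effect of over 45% in size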; further: potency means the concentration at half of the fitted maximal effect)
[10] = molecular target: Estrogen receptor (Homo sapiens) (UniProt P03372); assay: qHTS assay to identify small molecule antagonists of the estrogen receptor alpha (ER-alpha) signaling pathway (AID 743069; active means well fitted curve in the direction sought with a large enough effect in the signal ratio in the repeat runs, not every such curve was filed as active; inconclusive means weak or mixed curves, or effect the other way; inactive means no such curve, though single readings can be large or run the other way; the % refers to the signal ratio; further: potency means the concentration at half of the fitted maximal effect)
In short: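 ER-alpha-UAS-bla GripTite HEK293 line; 2% charcoal-stripped FBS overnight; plated, 4 hr 37C/5% CO2; cpd in DMSO + 17beta-estradiol, 18 hr 37C; LiveBLAzer B/G FRET substrate 2 hr RT; fluorescence intensity.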

## CC[C@]1(O)C[C@H]2CN(CCc3c([nH]c4ccccc34)[C@@](C(=O)OC)(c3cc4c(cc3OC)N(C=O)[C@H]3[C@@](O)(C(=O)OC)[C@H](OC(C)=O)[C@]5(CC)C=CCN6CC[C@]43[C@@H]65)C2)C1
[1]
  Potency: 0.106 µM (active)
[2]
  Potency: 0.0944 µM (active)
[3]
  outcome: inactive
[4]
  Potency: 0.0531 µM (active)
[5]
  Potency: inactive
[6]
  Potency: inactive

## O=c1cc(-c2ccccc2)oc2ccc3ccccc3c12
[1]
  Potency: inactive
[2]
  Potency: 9.69 µM (active)
[3]
  outcome: inactive
[7]
  Potency: inactive
[8]
  Potency: 2.43 µM (active)
[5]
  Potency: inactive
[6]
  Potency: 13.7 µM (active)

## COc1cc(Nc2c(C#N)cnc3cc(OCCCN4CCN(C)CC4)c(OC)cc23)c(Cl)cc1Cl
[1]
  Potency: 11.9 µM (active)
[2]
  Potency: 9.44 µM (active)
[9]
  Potency: 26.8 µM (active)
[6]
  Potency: 26.6 µM (active)

## CCC1CO1 (stereo not drawn)
[1]
  Potency: inactive
[2]
  Potency: inactive
[3]
  outcome: inactive
[5]
  Potency: inactive
[6]
  Potency: inactive

## CC(C)C[C@H](NC(=O)[C@H](CCc1ccccc1)NC(=O)CN1CCOCC1)C(=O)N[C@@H](Cc1ccccc1)C(=O)N[C@@H](CC(C)C)C(=O)[C@@]1(C)CO1
[1]
  Potency: 0.0422 µM (active)
[2]
  Potency: 0.0298 µM (active)
[10]
  Potency: 0.601 µM [inconclusive] (active)
[4]
  Potency: 0.188 µM (active)
[5]
  Potency: inactive
[6]
  Potency: 0.0335 µM (active)

## OCCN1CCN(CCCN2c3ccccc3Sc3ccc(Cl)cc32)CC1
[1]
  Potency: 3.59 µM (active)
[2]
  Potency: 5.07 µM (active)
[10]
  Potency: inactive
[9]
  Potency: inactive
[7]
  Potency: inactive
[8]
  Potency: inactive
[4]
  Potency: inactive
[5]
  Potency: inactive
[6]
  Potency: inactive

## CCC(C)COC(=O)CC(C)C (stereo not drawn)
[1]
  Potency: inactive
[3]
  outcome: inactive
[10]
  Potency: inactive
[9]
  Potency: inactive
[7]
  Potency: inactive
[8]
  Potency: inactive
[4]
  Potency: inactive
[5]
  Potency: inactive
[6]
  Potency: inactive

## O=[N+]([O-])c1cc(C2CCCCC2)c(O)c([N+](=O)[O-])c1
[1]
  Potency: 9.66 µM (active)
[2]
  Potency: 3.85 µM (active)
[10]
  Potency: 6.15 µM [inconclusive] (active)
[7]
  Potency: inactive
[5]
  Potency: 6.09 µM (active)
[6]
  Potency: 17.2 µM (active)

## C[C@@H]1CN(CCCn2c3ccccc3c3ccccc32)C[C@H](C)N1
[1]
  Potency: 10.6 µM (active)
[2]
  Potency: 8.41 µM (active)
[5]
  Potency: inactive

## c1cc(N(CC2CO2)CC2CO2)ccc1Cc1ccc(N(CC2CO2)CC2CO2)cc1 (stereo not drawn)
[1]
  Potency: 13.7 µM (active)
[2]
  Potency: 8.63 µM (active)
[3]
  outcome: inactive
[9]
  Potency: inactive
[6]
  Potency: 30.6 µM (active)

## C=Cc1ccc(S(=O)(=O)O)cc1
[1]
  Potency: inactive and 9.69 µM (active)
[3]
  outcome: inactive
[10]
  Potency: inactive
[9]
  Potency: inactive
[7]
  Potency: inactive
[8]
  Potency: 23.7 µM (active) and inactive
[4]
  Potency: inactive
[5]
  Potency: inactive
[6]
  Potency: inactive

## CN1C[C@H](C(=O)N[C@]2(C)O[C@@]3(O)[C@@H]4CCCN4C(=O)[C@H](Cc4ccccc4)N3C2=O)C[C@@H]2c3cccc4[nH]cc(c34)C[C@H]21
[1]
  Potency: 21.1 µM (active)
[2]
  Potency: 26.6 µM (active)
[10]
  Potency: inactive
[9]
  Potency: inactive
[7]
  Potency: inactive
[4]
  Potency: inactive
[5]
  Potency: inactive
[6]
  Potency: inactive

## C[C@@]12CCC[C@H]1[C@@H]1CC[C@H]3C[C@@H](O)CC[C@]3(C)[C@H]1CC2
[1]
  Potency: inactive
[2]
  Potency: inactive
[3]
  outcome: inactive
[5]
  Potency: inactive

## CC1(CN2CCC(n3c(=O)[nH]c4ccccc43)CC2)OCc2ccccc2-n2cccc21 (stereo not drawn)
[1]
  Potency: 29.8 µM (active)
[2]
  Potency: 26.6 µM (active)
[9]
  Potency: inactive
[7]
  Potency: inactive
[4]
  Potency: 29.8 µM (active)
[5]
  Potency: inactive

## O=C(Cn1ccnc1[N+](=O)[O-])NCCO
[1]
  Potency: inactive
[2]
  Potency: inactive
[3]
  outcome: inactive
[7]
  Potency: inactive
[8]
  Potency: inactive
[4]
  Potency: inactive
[5]
  Potency: inactive
[6]
  Potency: inactive

## Cc1ccc2c(Br)cc(Br)c(O)c2n1
[1]
  Potency: 26.6 µM (active)
[2]
  Potency: 18.8 µM (active)
[9]
  Potency: inactive
[5]
  Potency: inactive

## CCC1NC(=O)c2cc(S(N)(=O)=O)c(Cl)cc2N1 (stereo not drawn)
[1]
  Potency: inactive
[2]
  Potency: inactive
[3]
  outcome: inactive
[5]
  Potency: inactive
[6]
  Potency: inactive

## c1ccc2c(c1)CCc1ccccc1N2
[1]
  Potency: inactive
[2]
  Potency: inactive
[3]
  outcome: inactive
[5]
  Potency: inactive
[6]
  Potency: inactive

## CCCCCCCC/C=C\CCCCCCCCO
[1]
  Potency: inactive
[2]
  Potency: inactive
[3]
  outcome: inactive
[5]
  Potency: inactive
[6]
  Potency: inactive

## C[C@@H]1CC(=O)NN=C1c1ccc(NN=C(C#N)C#N)cc1
[1]
  Potency: 15 µM (active)
[2]
  Potency: 13.3 µM (active)
[9]
  Potency: inactive
[7]
  Potency: inactive
[4]
  Potency: inactive
[5]
  Potency: 23.7 µM (active)
[6]
  Potency: 29.8 µM (active)

## CCCCCCCCCCCCCCN(CCO)CCO
[1]
  Potency: 19.3 µM (active)
[2]
  Potency: 17.2 µM (active)
[3]
  outcome: inactive
[9]
  Potency: 54.9 µM (active)
[5]
  Potency: inactive
[6]
  Potency: 27.3 µM (active)

## CCOC(=O)c1ccccc1C(=C1C=C(Br)C(=O)C(Br)=C1)c1cc(Br)c(O)c(Br)c1
[1]
  Potency: 45.7 µM (active)
[2]
  Potency: 18.2 µM (active)
[3]
  outcome: inactive
[8]
  Potency: inactive
[5]
  Potency: inactive
[6]
  Potency: inactive

## CCC1(CO)COCOC1
[1]
  Potency: inactive
[2]
  Potency: inactive
[3]
  outcome: inactive
[7]
  Potency: inactive
[8]
  Potency: inactive
[4]
  Potency: inactive
[5]
  Potency: inactive
[6]
  Potency: inactive

## CC1=C(Br)C(=O)C(Br)=C/C1=C(/c1ccccc1S(=O)(=O)O)c1cc(Br)c(O)c(Br)c1C
[1]
  Potency: 46.6 µM (active)
[2]
  Potency: 18.6 µM (active)
[3]
  outcome: inactive
[5]
  Potency: 37 µM (active)
[6]
  Potency: 18.6 µM (active)

## CN1CCCC(CC2c3ccccc3Sc3ccccc32)C1 (stereo not drawn)
[1]
  Potency: 9.02 µM (active)
[2]
  Potency: 7.17 µM (active)
[10]
  Potency: inactive
[9]
  Potency: inactive
[7]
  Potency: inactive
[8]
  Potency: inactive
[4]
  Potency: inactive
[5]
  Potency: inactive
[6]
  Potency: inactive

## CN(C)CCC=C1c2ccccc2C=Cc2ccccc21
[1]
  Potency: 15 µM (active)
[2]
  Potency: 26.6 µM (active)
[9]
  Potency: inactive
[7]
  Potency: inactive
[8]
  Potency: inactive
[4]
  Potency: inactive
[5]
  Potency: inactive
[6]
  Potency: inactive
